In PubChem BioAssay AID1159580 (chemical genetic matrix, 2015):
Out of some 5,500 compounds screened, about 2,000 (36%) were called active. Not shown: some 18% with an inconclusive outcome. No stated cut-off is given here; in the data, active means normalized growth mostly below about 0.91 (no sharp cut-off); inconclusive means no clear call, values can overlap the other calls; inactive means mostly above about 0.92. The list shows a part of the results.

Experiment: chemical genetic growth profiling, strain panel (AID 1159580);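 further: tested at 20 µM; growth read once vehicle control cultures reached saturation at 30 °C; 1 = growth at the plate median or of vehicle wells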
Settings: S. cerevisiae deletion strains, growth OD

Measured: normalized growth

CCN(CC)CCNC(=O)c1ccc(NC(C)=O)cc1
inactive: locus YAL040C, strain CLN3, stronger effect = lower value 0.985 | locus YDR150W, strain NUM1, stronger effect = lower value 0.975 | locus YER002W, strain NOP16, stronger effect = lower value 0.969 | locus YGR078C, strain PAC10, stronger effect = lower value 0.985 | locus YGR229C, strain SMI1, stronger effect = lower value 1.01 | locus YHR030C, strain SLT2, stronger effect = lower value 0.999 | locus YHR079C, strain IRE1, stronger effect = lower value 1.03 | locus YJL095W, strain BCK1, stronger effect = lower value 1.02 | locus YJR066W, strain TOR1, stronger effect = lower value 0.971 | locus YLR113W, strain HOG1, stronger effect = lower value 1.03 | locus YMR307W, strain GAS1, stronger effect = lower value 1.01 | locus YNL175C, strain NOP13, stronger effect = lower value 0.983 | locus YNL183C, strain NPR1, stronger effect = lower value 0.959 | locus YNL197C, strain WHI3, stronger effect = lower value 0.984 | locus YNL224C, strain SQS1, stronger effect = lower value 1.01 | locus YOR083W, strain WHI5 (second series), stronger effect = lower value 0.979 | locus YOR231W, strain MKK1, stronger effect = lower value 1.04 | locus YPL256C, strain CLN2, stronger effect = lower value 1.08
